Compound activity (PubChem BioAssay)
Shown is part of a subset that was picked to be rich in hits.
Tg IFNy HTS = blocks Toxoplasma gondii growth in the presence of IFN-gamma. Toxoplasma gondii growth in IFN-gamma-treated host cells; active compounds read low. activity change, negative = inhibition, % (concentration not given with the values). actives 3.8% (n = 69,000); in the data active = activity change below about -70%, passing the limit was not always enough;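 also: host cells are HeLa cells infected with Toxoplasma gondii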
Large screens that a line does not name were inactive; ! = repeats disagree.

Cc1c(C)n(Cc2ccccc2)c2nc[nH]c(=O)c12	none
O=C(CC(Sc1ccc(Cl)cc1)c1ccc(Cl)cc1)c1ccccc1 (centres undefined)	Tg IFNy HTS -112
Cc1ccc2c(Br)cc(Br)c(OC(=O)c3ccccc3)c2n1	Tg IFNy HTS -85.1
CCOC(=O)C1CCN(C(=O)c2nn(-c3ccccc3)nc2C)CC1	none
Fc1ccc(CSc2nc(N3CCOCC3)nc(N3CCOCC3)n2)cc1	none
Cc1ccsc1-c1nc(CN(C)Cc2cnn(C)c2C)c(C)o1	none
O=C(NCc1cccnc1)C1CC2CN(Cc3cccc(Cl)c3)CC1O2 (centres undefined)	none
COc1ccccc1N1CCN(S(=O)(=O)c2cnn(C)c2)C(C)C1=O (centres undefined)	none
Cc1ccc(-c2nc3cnccn3c2NCCC(=O)NC2CCN(C)CC2)cc1	none
CCCN(Cc1ccncc1)C(=O)c1n[nH]c2c1CC(C)CC2 (centres undefined)	none
Cc1oc(C2CCN(S(=O)(=O)c3ccccc3F)CC2)nc1C(=O)N1CCCC1	none
O=C(c1ccc(-c2cn[nH]c2)nc1)N1CCC(N2CCOCC2)CC1	none
Cc1ccc(-c2nc(Cn3c(=O)c4c(C)cc(C)nc4n(-c4ccccc4)c3=O)c(C)o2)cc1	none
CC(C)=CCc1c2c(c3occ(-c4ccc(O)c(O)c4)c(=O)c3c1O)C=CC(C)(C)O2	none
Cc1sc2ncnc(Oc3ccc(OCc4ccccc4)cc3)c2c1C	Tg IFNy HTS -101
CCN1c2cc(C)ccc2-n2cccc2C12CCN(C(=O)Nc1cccc(SC)c1)CC2	Tg IFNy HTS -87
COc1ccc(C2c3[nH]c4ccccc4c3CCN2C(=O)CCC2CCCC2)cc1 (centres undefined)	none
COc1ccc(C(=O)Nc2ccc3c(c2)nc(C(F)(F)F)n3C)cn1	none
Cc1occc1C(=O)N1CCCn2c(nc(CN3CCCC3)cc2=O)C1	none
Cc1cccc(-c2nnc(-c3nc(NCCCN4CCCC4=O)c4ccccc4n3)o2)c1	none
Cc1c(C(=O)NCCCN2CC(C)CC(C)C2)oc2ccc3c(c12)C(O)CC1(CCCCC1)O3 (centres undefined)	Tg IFNy HTS -112.0
Cc1nc(-c2ccc(F)cc2)sc1CCNC(=O)C(=O)Nc1ccc2c(c1)OCCO2	none
CCc1ccccc1S(=O)(=O)N1CCC2(CC1)Nc1ccc(C)c(C)c1-n1cccc12	none
Cc1ccc(NC(C)(C(=O)NCC(=O)NC(C)C)c2ccccc2)cc1 (centres undefined)	none
C[C@H](CO)N1C[C@H](C)[C@H](CN(C)S(=O)(=O)c2ccc([N+](=O)[O-])cc2)OCc2ccccc2-c2c(n(C)c3ccccc23)C1=O	Tg IFNy HTS -72.5
O=C(CCN1CCCO1)N1CCOc2c(O)cc(-c3cccnc3)cc2C1	none
COc1ccc(S(=O)(=O)Nc2cncc(C(=O)Nc3ccc(Cl)cc3C)c2)cc1OC	none
CNCCCN1c2ccccc2CCc2ccccc21	Tg IFNy HTS -83!
CC(C)c1ccc(NC(=O)CN2C(=O)CCc3cc(S(=O)(=O)N4CCOCC4)ccc32)cc1	none
Cc1cccc(OCC(=O)NCCc2csc(-c3ccc(Cl)cc3)n2)c1	none
Cc1ccc(NC(=O)CN2C(=O)CCc3cc(S(=O)(=O)N4CCCCC4)ccc32)cc1C	none
CC[C@@H](C(=O)[C@@H](C)[C@@H](O)[C@H](C)[C@@H]1O[C@@H]([C@@H](CC)C(=O)O)CC[C@@H]1C)[C@H]1O[C@]2(C=C[C@@H](O)[C@]3(CC[C@@](C)(C4CC[C@](O)(CC)[C@H](C)O4)O3)O2)[C@H](C)C[C@@H]1C (some centres undefined)	Tg IFNy HTS -81
Cc1cc(C)cc(OCCCN(C)C(=O)c2nn(C)c(=O)c3ccccc23)c1	none
COc1cccc(NC(=O)N2CCN(Cc3nc(-c4cccc(Cl)c4)oc3C)CC2)c1	none
c1csc(-c2nnc(Cc3ccncc3)c3ccccc23)c1	Tg IFNy HTS -91
COCCC1COC2(CCN(C(=O)C3CCC3)CC2)C1 (centres undefined)	none
CC(=O)NCC(=O)Nc1ccc(Cl)c(C(=O)OC(C)C)c1	none
CC1(C)Cc2ccccc2CN1C(=O)c1cn(CC2CCCNC2)nn1 (centres undefined)	none
Cc1ccc(-c2nc(C(=O)Nc3ccc4c(c3)OCCO4)c3n2CCCCC3)cc1	Tg IFNy HTS -94
Cc1cccc(-c2nc(CCNC(=O)c3ccc(Br)cc3)cs2)c1	none
Cc1nc(-c2ccc(F)cc2)sc1CCNC(=O)c1ccccc1Br	none
COc1ccc(-c2nc(C)c(CCNS(=O)(=O)c3ccc(C)c(C)c3)s2)cc1OC	none
CCCc1cc(-c2cc(NC3CCNCC3)nc3[nH]ccc23)nc(C)n1	Tg IFNy HTS -80
CCC1(CO)CCCN1Cc1cc2ccc(C)cc2[nH]c1=O (centres undefined)	none
CCN1c2cc(C)ccc2-n2cccc2C12CCN(S(=O)(=O)c1ccccc1Cl)CC2	Tg IFNy HTS -78
CCc1nc2cc(NC(=O)COc3ccc4nsnc4c3)ccc2n1C	none
COC(=O)Nc1nc2ccc(SC(C)C)cc2[nH]1	none
O=C(O)C1CN(C(=O)CC2CCN(Cc3ccccc3)CC2)CCN1 (centres undefined)	none
CCS(=O)(=O)N1CC[C@@H]2C(=O)N(c3ccsc3)CCO[C@@H]2C1	none
CS(=O)(=O)N1Cc2nc(C(=O)NCc3ccccc3)oc2C1	none
Cc1cc2c(cc1CN1CCC(CNC(=O)C3CNC3)C1)OCCO2 (centres undefined)	none
CCC(=O)Nc1ccc(-c2ccc(OC)nc2)c(C)n1	none
